From PubChem
PABP1 MLLE inh: inhibitors of microRNA-mediated deadenylation, human PABP1 MLLE binding | P11940 | GST-MLLE / FITC-PAM2 fluorescence polarization | inhibition, % at 20 µM | 360,000 tested, 0.36% active | AID 588489; in the data active = inhibition above about 35%, passing the limit was not always enough
eIF4E 4G PPI: eIF4E/eIF4G interaction inhibition in translation initiation. 220,000 tested, 0.37% active. TR-FRET eIF4E-eIF4GI(517-606) binding, 2 h. AID 782. P63073+Q04637. inhibition, % at 21.7 µM;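 active = inhibition above about 30%, limit read from the data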
PABP polyA inh: PABP-poly(A) binding inhibition. P11940. calls only at 35 µM. 290,000 tested, 1% active. PABP-poly(A) RNA binding, fluorescence polarization;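 also: calls also rest on retests at 20 µM and on dose response follow-up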
eIF4H inh: inhibitors of RNA binding by human eIF4H; Q15056; eIF4H fluorescence polarization binding assay; inhibition, % at 35 µM; 290,000 tested, 0.94% active; AID 2012;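 also: calls also rest on retests at 20 µM and on dose response follow-up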
A number is an active result. The list is not random: actives were taken first. Their share in the collection is about 1.5%. Unless noted, no rule for the calls is given here.

Results for CCn1c(C)c(C(C)=O)c(N2CCN(C(=O)c3ccco3)CC2)nc1=S ?
PABP1 MLLE inh: inactive; eIF4E 4G PPI: 71.5; PABP polyA inh: inactive; eIF4H inh: inactive

How did O=C(CCc1ccc(O)c(O)c1)N/N=C/c1cc2c(cc1[N+](=O)[O-])OCO2 do in these assays?
PABP1 MLLE inh: inactive; PABP polyA inh: active; eIF4H inh: 94.0

Results for Cc1sc(NC(=O)CCl)c(C(=O)c2ccccc2)c1C ?
PABP1 MLLE inh: 37; eIF4E 4G PPI: inactive; PABP polyA inh: inactive; eIF4H inh: inactive

What do the screens show for `O=[N+]([O-])c1ccc(N2CCN(Cc3ccccc3)CC2)c2c1no[n+]2[O-]`?
PABP1 MLLE inh: inactive

What do the screens show for `CCC(=O)N1CCC1(C)C(=O)Nc1ccc2nc(C)ccc2c1` (configuration not stated)?
PABP1 MLLE inh: inactive

How did CC[C@@H](NC(=O)[C@@H](Cc1ccccc1)NC(=O)CC[C@H]1O[C@@H](n2ccc(=O)[nH]c2=O)[C@H](O)[C@@H]1O)c1ccccc1 do in these assays?
PABP1 MLLE inh: inactive

How did CC1=C(C(=O)O)N2C(=O)C(NC(=O)c3ccn(C)n3)C2SC1 (configuration not stated) do in these assays?
PABP1 MLLE inh: 48.5; eIF4E 4G PPI: inactive; PABP polyA inh: inactive; eIF4H inh: inactive

What do the screens show for `O=C(c1cccc(Br)c1)N1CCCc2ccccc21`?
PABP1 MLLE inh: inactive; PABP polyA inh: inactive; eIF4H inh: inactive

How did COc1ccc(-c2cnnc(N/N=C/c3ccc(-c4ccc([N+](=O)[O-])cc4)o3)n2)cc1 do in these assays?
PABP1 MLLE inh: inactive; eIF4E 4G PPI: 31; PABP polyA inh: inactive; eIF4H inh: inactive

How did COc1ccc(N=C2SC(CC(=O)Nc3ccccc3)C(=O)N2CCN2CCOCC2)cc1 (configuration not stated) do in these assays?
PABP1 MLLE inh: inactive; eIF4E 4G PPI: inactive; PABP polyA inh: active; eIF4H inh: active

What do the screens show for `Cc1cc2ccccc2n1CCNC(=O)c1ccc(Br)o1`?
PABP1 MLLE inh: 43; eIF4E 4G PPI: inactive; PABP polyA inh: active; eIF4H inh: 59

Results for COc1cc2c(-c3ccc(O)cc3)nc3c(c(C)nn3-c3ccccc3)c2cc1OC ?
PABP1 MLLE inh: inactive; eIF4E 4G PPI: 38.8; PABP polyA inh: inactive; eIF4H inh: inactive

Results for COc1ccc([N+](=O)[O-])cc1/C=N/NC(=O)CNC(=O)C(c1ccccc1)c1ccccc1 ?
PABP1 MLLE inh: inactive; eIF4E 4G PPI: inactive; PABP polyA inh: active; eIF4H inh: 84

What do the screens show for `COc1ccc(/C=N/NC(=O)c2nn(-c3ccccc3)c(=O)c3c(N)scc23)cc1`?
PABP1 MLLE inh: inactive; eIF4E 4G PPI: inactive; PABP polyA inh: inactive; eIF4H inh: 71

How did Cc1coc2c(C)c3oc(=O)c(CCC(=O)N[C@H](C(=O)O)C(C)C)c(C)c3cc12 do in these assays?
PABP1 MLLE inh: inactive

How did COc1ccccc1NC(=O)c1ccc(NC(=O)c2cc3c(s2)CCC3)cc1 do in these assays?
PABP1 MLLE inh: inactive; eIF4E 4G PPI: 41; PABP polyA inh: inactive; eIF4H inh: inactive

Results for O=C(c1cc2cc([N+](=O)[O-])ccc2oc1=O)n1cccn1 ?
PABP1 MLLE inh: inactive; eIF4E 4G PPI: inactive; PABP polyA inh: active; eIF4H inh: inactive

How did O=[N+]([O-])c1ccccc1-c1ccc(C(=S)N2CCN(c3ccccc3)CC2)o1 do in these assays?
PABP1 MLLE inh: inactive; eIF4E 4G PPI: inactive; PABP polyA inh: inactive; eIF4H inh: inactive

Results for O=C(CCc1ccc(S(=O)(=O)N2CCOCC2)cc1)N/N=C/c1ccc(O)c(O)c1O ?
PABP1 MLLE inh: inactive; eIF4E 4G PPI: inactive; PABP polyA inh: active; eIF4H inh: 95.5

How did CCC(C)n1c(-c2ccco2)nc2nc3ccccc3nc21 (configuration not stated) do in these assays?
eIF4E 4G PPI: inactive; PABP polyA inh: active; eIF4H inh: inconclusive

How did O=C1/C(=C/C=C/c2ccco2)SC(=S)N1c1ccc(O)cc1 do in these assays?
PABP1 MLLE inh: inactive; eIF4E 4G PPI: 36.6; PABP polyA inh: active; eIF4H inh: 80.5

What do the screens show for `COc1ccc(Nc2nnc(SCc3cc(=O)n4ccsc4n3)s2)cc1`?
PABP1 MLLE inh: inactive; eIF4E 4G PPI: inactive; PABP polyA inh: active; eIF4H inh: 74.7

What do the screens show for `O=S(=O)(NCC1CCCO1)c1ccc(Cl)c2ccccc12` (configuration not stated)?
PABP1 MLLE inh: inactive

What do the screens show for `O=C(N/N=C/c1cccnc1)c1cccc(S(=O)(=O)Nc2cccc(Cl)c2)c1`?
PABP1 MLLE inh: inactive; eIF4E 4G PPI: inactive; PABP polyA inh: inactive; eIF4H inh: inactive

Results for O=C1[C@H]2[C@@H](c3ccc(C(F)(F)F)cc3)N[C@]3(CCCN(Cc4ccc(F)cc4)C3=O)[C@H]2C(=O)N1Cc1ccccc1 ?
PABP1 MLLE inh: inactive

How did CC(=O)c1c(N2CCN(Cc3ccccc3)CC2)nc(=S)n(-c2ccccc2)c1C do in these assays?
PABP1 MLLE inh: inactive; eIF4E 4G PPI: inactive; PABP polyA inh: active; eIF4H inh: 53.7

How did CS(=O)(=O)N1CCN(C(=S)NCc2ccc(Cl)cc2)CC1 do in these assays?
PABP1 MLLE inh: inactive; eIF4E 4G PPI: inactive; PABP polyA inh: active; eIF4H inh: 82

What do the screens show for `Cc1ccc(NC(=O)c2cc3c(s2)CCCC3)cc1`?
PABP1 MLLE inh: inactive; eIF4E 4G PPI: inactive; PABP polyA inh: inactive; eIF4H inh: inactive

What do the screens show for `O=C(CCCO)CCCCCCCCC[C@H]1N[C@H](CO)[C@@H](O)[C@@H]1O`?
PABP1 MLLE inh: inactive; eIF4E 4G PPI: inactive; PABP polyA inh: inactive; eIF4H inh: inactive

Results for O=C1C2C3CC4C5C3C1C5C1(SCCS1)C42 (configuration not stated) ?
PABP1 MLLE inh: inactive

How did CC(=O)Nc1ccc(-c2ccnc3c2CC(C)(C(=O)Nc2ccc(F)c(Cl)c2)O3)cc1 (configuration not stated) do in these assays?
PABP1 MLLE inh: inactive

Results for O=C(CSc1nccc(=O)[nH]1)NCc1ccc(Cl)cc1 ?
PABP1 MLLE inh: inactive; eIF4E 4G PPI: inactive; PABP polyA inh: inactive; eIF4H inh: inactive

Results for Cc1ccc(NC(=S)C2=C(O)c3sccc3N(C)S2(=O)=O)cc1 ?
PABP1 MLLE inh: 41; eIF4E 4G PPI: inactive; PABP polyA inh: inactive; eIF4H inh: inactive

How did Cc1c(S(=O)(=O)c2ccccn2)c(N)n(Cc2cccc(Cl)c2)c1C do in these assays?
PABP1 MLLE inh: inactive; eIF4E 4G PPI: 73; PABP polyA inh: inactive; eIF4H inh: inactive

What do the screens show for `C[C@H]1CN([C@@H](C)CO)C(=O)CCCn2cc(nn2)CO[C@@H]1CN(C)S(=O)(=O)c1ccc(C#N)cc1`?
PABP1 MLLE inh: inactive

Results for N=C1/C(=C\c2ccc(-c3cccc(Cl)c3)o2)C(=O)N=C2SC=C(c3ccccc3)N12 ?
PABP1 MLLE inh: inactive; eIF4E 4G PPI: inactive; PABP polyA inh: inactive; eIF4H inh: inactive

What do the screens show for `C=CCOC(=O)/C(=C/c1ccco1)NC(=O)/C=C/c1ccccc1`?
PABP1 MLLE inh: inactive; eIF4E 4G PPI: inactive; PABP polyA inh: inactive; eIF4H inh: inactive

How did CCC(C)(C)n1nnnc1C(C(C)C)N(Cc1ccco1)Cc1cc2cc3c(cc2[nH]c1=O)OCO3 (configuration not stated) do in these assays?
PABP1 MLLE inh: inactive; eIF4E 4G PPI: inactive; PABP polyA inh: active; eIF4H inh: inactive
